According to PubChem BioAssay (NCI):
Compounds without any hit were thinned out: in the full panel of roughly 83,000, 20% have a hit.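 Compound tested at a single concentration for 48 hours in 96-well plates; a percent growth value below 10 was scored as active.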 The source made the active and inactive calls.

Tested on: A549/ATCC NSCLC
Assay: NCI-60 one-dose screen, 48 h (100 = growth as untreated, 0 = no growth, -100 = all killed)
Conditions: 10 µM unless noted

SMILES | growth
O=C1c2cccc3cccc(c23)C(=O)N1N1C(=O)c2cccc3c(N4CCOCC4)ccc(c23)C1=O | 95.5% (inactive)
CCO/C=N/C1=C(C#N)C(c2ccc(OC)cc2)c2sc3c(F)cccc3c2O1 (stereo not given) | 43.3% (inactive)
Cc1ccc(CNc2ccc(Cl)cc2NCc2ccc(C)c(O)c2)cc1O | 21% (inactive)
O=C(c1ccc(-c2nc(CSc3nc4ccccc4s3)no2)cc1)N1CCSCC1 | 52.1% (inactive)
C/C(=C(/c1ccc(Cl)cc1)c1ccc(OCCN2CCCC2)cc1)c1ccc(Cl)cc1 | 63.4% (inactive)
CC[C@]12C=CCN3CC[C@@]4(c5cc(NC(=O)CCC(=O)OCc6cn(Cc7ccc(F)cc7)nn6)c(OC)cc5N(C)[C@H]4[C@@](O)(C(=O)OC)[C@@H]1OC(C)=O)[C@@H]32 | 96.5% (inactive)
C=C(C)[C@@H]1CC[C@]2(C(=O)O)CC[C@]3(C)[C@H](CC[C@@H]4[C@@]5(C)C[C@@H](Cc6cn(CCO[C@@H]7O[C@H](COC(C)=O)[C@H](OC(C)=O)[C@H](OC(C)=O)[C@H]7OC(C)=O)nn6)[C@H](O)C(C)(C)[C@@H]5CC[C@]43C)[C@@H]12 | 61.8% (inactive)
C=CCn1c(SCC(=O)Nc2ccc(C(=O)/C=C/c3ccc(Cl)cc3)cc2)nnc1-c1cc(-c2ccc(S(N)(=O)=O)cc2)nc2ccccc12 | 92.6% (inactive)
CCOC(=O)C1=NN(c2ccccc2)C(=O)/C1=C\N1C(=O)CC(=O)NC1=S | 103% (inactive)
CC12CCC3c4ccccc4CCC3(CO1)C2 (stereo not given) | 106% (inactive)
O=C1CC(N2C(=O)/C(=C/C(Cl)=C\c3ccc([N+](=O)[O-])cc3)SC2=S)C(=O)N1c1ccc(Cl)cc1 (stereo not given) | 71% (inactive)
CC1(C)c2[nH]c3ccccc3c2C[C@]2(C)[C@H]3CC=C4[C@@H]5C[C@@](C)(C(N)=O)CC[C@]5(C)CC[C@@]4(C)[C@]3(C)CC[C@@H]12 | 53.6% (inactive)
CCCCCOc1ccc(C(=O)/C(Br)=C/C(=O)O)cc1 | 104% (inactive)
CC(C)N1CCN(Cc2ccc3c(NNC(=O)c4ccccc4)nc4cc(F)ccc4n23)CC1 | 16.2% (inactive)
N#Cc1cccc(NC(=O)c2oc3ccccc3c2-c2cnn(-c3ccccc3)c2)c1 | 81.4% [50 µM] (inactive)
Cc1cccc(N2CCN(CC(O)COc3ccc(Cl)cc3)CC2)c1 (stereo not given) | 117% (inactive)
CCOC(=O)c1c(C)nc2c(c1N)CC(=O)N2Cc1cc(F)cc(Cl)c1 | 82.8% (inactive)
C[C@@H]1CCC[C@H]1CC(N)C(=O)O (stereo not given in full) | 110% (inactive)
O=CC1(C2(C=O)c3ccccc3-c3ccccc32)c2ccccc2-c2ccccc21 | -50.5% (active)
O=C1Nc2ccc(I)cc2C1=O | 88.7% (inactive)

SMILES | growth
CN1CCN(c2ccc(NC(=O)c3nc4ccc5[nH]ncc5c4c4c3CCCC4)cc2C(F)(F)F)CC1 | 60.2% (inactive)
CN(C)C1CCN(Cc2ccc(NC(=O)c3cncc(C#Cc4cnc(N)c5ncccc45)c3)cc2C(F)(F)F)CC1 | 72.2% (inactive)
COc1ccc(C/C(C)=C(/c2ccc(OCCN3CCCCC3)cc2)c2ccc(OC(=O)NCc3ccccc3)cc2)cc1 | -93.4% (active)
COc1ccccc1NC(=O)Cn1cc(CN2CCN(c3ccnc4cc(Cl)ccc34)CC2)nn1 | 91% (inactive)
N=C(N)c1ccc(-c2ccc(-c3ccc(F)cc3)o2)o1 | 1.43% (active)
CN1C(=O)/C(=C/c2ccc(C(=O)Nc3ncc(Cc4ccc(Cl)cc4)s3)cc2)SC1=S | 48.5% (inactive)
CCCCCC(=O)OCC(=O)O[C@@H]1C[C@]2(C(C)C)O[C@@]1(C)[C@@H]1CC[C@@H](C)[C@H]1[C@@H]2OC(=O)/C=C/c1ccccc1 | 78.7% (inactive)
CC(=O)N(N=Nc1ccccc1)c1cccc2ccccc12 | 97.4% (inactive)
COc1ccc(/C=C2\C(=O)N=C3N2NC(c2cc(Br)ccc2O)C=C(C)N3c2ccccc2)cc1 (stereo not given) | 96% (inactive)
CC(C)(C)[Si](C)(C)O[C@H]1C(=O)C=CN2CC=C[C@@H]12 | 110% [100 µM] (inactive)
C=C1C(=O)O[C@H]2[C@H]1CC/C(COC(=O)CSCCSCC(=O)OC/C1=C/CC[C@@]3(C)O[C@H]3[C@H]3OC(=O)C(=C)[C@@H]3CC1)=C\CC[C@@]1(C)O[C@@H]21 | 69.5% (inactive)
Brc1ccc2[nH]cc(-c3nonc3-c3c[nH]c4ccccc34)c2c1 | 35.9% (inactive)
COc1cccc(NC(=O)Cn2cc(CN3CCN(c4ccnc5cc(Cl)ccc45)CC3)nn2)c1 | 87.9% (inactive)
CCOc1ccc(NC(=O)CSc2oc(-c3ccccc3)nc2S(=O)(=O)c2ccc(F)cc2)cc1 | 46% (inactive)
O=C1Nc2ccc(Br)cc2/C1=N/c1n[nH]c(=S)s1 | 98% (inactive)
COc1ccc(C(=O)C2C(c3ccc(OC)cc3)CN(C)C23C(=O)Nc2ccccc23)cc1 (stereo not given) | 87.9% (inactive)
Cc1noc(C)c1C(=O)OCc1coc2ccccc2c1=O | 89.5% (inactive)
C[C@]12CC[C@@H]3c4ccc(O)c([N+](=O)[O-])c4CC[C@H]3[C@@H]1CCC2=O | 102% (inactive)
COc1cccc([C@H]2c3[nH]c4ccccc4c3C[C@H]3C(=O)N(CCCCCCC(=O)NO)CC(=O)N23)c1 | 94.9% (inactive)
CO/N=C(/C)c1ccc(NC(=O)CSc2nnc(-c3ccncc3)n2-c2ccccc2)cc1 | 68.4% (inactive)
